Luc counter – Kinase-Glo luciferase inhibition (counter-screen); Kinase-Glo luciferase, ATP luminescence, 8 min; Potency, µM (titrated, usually from 38.3 µM), usual class: inhibitors; actives 0.28% (n = 200,000); AID 1379; also: nearly all actives have a fitted effect of over 60% in size
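Kinase-Glo luciferase light output from ATP and luciferin was measured with 10 uM ATP, within the enzyme's linear range. Buffer: 50 mM imidazole pH 7.2, 50 mM KCl, 7 mM MgCl2, 0.01% Tween 20, 0.05% BSA; luminescence read after 8 min at ambient temperature.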
RORg inh – ROR gamma (mouse) transcription inhibition; P51450; Drosophila S2 Gal4-RORgamma UAS-luciferase reporter, 20 h; Potency, µM (top dose mostly 53.6 µM), hits mostly inhibitors; actives 5.4% (n = 310,000); AID 2551; also: nearly all actives have a fitted effect of over 60% in size
Target sequence (P51450 whole entry, looked up, the tested form may be a part): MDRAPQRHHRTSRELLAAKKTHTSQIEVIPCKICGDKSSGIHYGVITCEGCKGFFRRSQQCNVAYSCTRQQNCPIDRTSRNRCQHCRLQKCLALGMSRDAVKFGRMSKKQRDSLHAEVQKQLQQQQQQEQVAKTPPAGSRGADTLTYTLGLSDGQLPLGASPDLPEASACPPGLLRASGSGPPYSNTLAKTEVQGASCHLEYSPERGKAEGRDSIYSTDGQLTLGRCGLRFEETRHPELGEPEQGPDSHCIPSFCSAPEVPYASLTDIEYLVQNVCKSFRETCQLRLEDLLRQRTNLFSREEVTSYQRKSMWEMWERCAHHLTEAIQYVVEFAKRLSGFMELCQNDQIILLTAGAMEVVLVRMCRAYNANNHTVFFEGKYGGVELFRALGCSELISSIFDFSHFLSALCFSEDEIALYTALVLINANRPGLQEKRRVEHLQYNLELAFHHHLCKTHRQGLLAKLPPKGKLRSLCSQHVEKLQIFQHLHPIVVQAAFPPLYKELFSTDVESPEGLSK
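Luminescence from a UAS-regulated Photinus luciferase reporter in stably transfected Drosophila Schneider cells is measured; decreased signal marks ROR gamma inhibition. Fusion expression is induced by 700 uM copper sulfate for 20 hr.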
Gal4-VP16 FLuc – counter-screen for ROR gamma inhibitors: Gal4-VP16 reporter; Drosophila S2 Gal4-VP16 UAS-luciferase, luminescence, 20 h; Potency, µM (top dose mostly 53.6 µM), actives largely listed as inhibitors; actives 3.5% (n = 310,000); AID 2546;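 also: Gal4-VP16 expression switched on by copper sulfate through the metallothionein promoter; nearly all actives have a fitted effect of over 50% in size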
Hits are given with their value; [ ] = dose if it differs, or a comment. In the library only some 6.2% were active in any assay of this set; here they are far more common. Calls follow the shape of the dose curve; as a rule, active = well fitted curve in the direction sought with a large enough effect; inconclusive = small, poorly fitted or top-dose-only effect, or another doubt; inactive = no such curve, though single readings can be large; an effect the other way counts as inactive or inconclusive.

How did COc1cccc(C(=O)NNC(=O)c2cccnc2)c1 do in these assays?
RORg inh: inactive; Gal4-VP16 FLuc: inactive

Results for COc1ccc(OC)c(/C=N/NC(=O)CCCC(=O)Nc2cccc(Br)c2)c1 ?
Luc counter: inactive; RORg inh: inactive; Gal4-VP16 FLuc: inactive

What do the screens show for `Cc1cc(C(F)(F)F)nn1CC(=O)Nc1cccnc1`?
Luc counter: inactive; RORg inh: inactive; Gal4-VP16 FLuc: inactive

Results for CCOC(=O)C1CCN(C(=S)NC(=O)c2cccs2)CC1 ?
RORg inh: 5.6µM; Gal4-VP16 FLuc: 4.5µM

How did COc1ccc(C(=O)NCC(C)(C)SCc2c(C)cc(C)cc2C)cc1 do in these assays?
Luc counter: inactive; RORg inh: inconclusive; Gal4-VP16 FLuc: inconclusive

How did CC(/C=N/n1c(-c2cc(C)[nH]n2)n[nH]c1=S)=C\c1ccccc1 do in these assays?
Luc counter: inactive; RORg inh: 8.9µM; Gal4-VP16 FLuc: inconclusive

What do the screens show for `COc1ccc(CN2C(=O)c3ccccc3C2C(=O)NC2CCCC(C)C2C)c(OC)c1` (stereo not given)?
Luc counter: inactive; RORg inh: inactive; Gal4-VP16 FLuc: inactive[10 µM]

Results for Cc1ccc(O)c(NC(=S)NC(=O)C(C)C)c1 ?
RORg inh: 11µM; Gal4-VP16 FLuc: inactive

Results for CCCCN(C(=O)CSc1nnc(-c2ccccc2OC)n1C)c1c(N)n(Cc2ccccc2)c(=O)[nH]c1=O ?
Luc counter: inactive; RORg inh: inactive; Gal4-VP16 FLuc: inactive

Results for Oc1ccc(NC(=S)N=Nc2c(O)[nH]c3ccccc23)cc1 ?
Luc counter: inactive; RORg inh: inconclusive; Gal4-VP16 FLuc: inactive

Results for COc1cccc(C(=O)Nc2ccc3[nH]ncc3c2)c1 ?
RORg inh: inactive; Gal4-VP16 FLuc: inactive

What do the screens show for `COc1cc(/C=N/N=C/c2c[nH]c(=O)c(C#N)c2Nc2ccccc2)ccc1O`?
RORg inh: inactive; Gal4-VP16 FLuc: inactive

What do the screens show for `S=C(Nc1cccc(Cl)c1)NC1CC2CCCC(C1)N2C1CCCC1` (stereo not given)?
Luc counter: inactive; RORg inh: inactive; Gal4-VP16 FLuc: inactive

How did C=CC(C1=CC(=O)C(OC)=C(OC)C1=O)c1ccccc1 (stereo not given) do in these assays?
Luc counter: inactive; RORg inh: 14µM; Gal4-VP16 FLuc: 7.1µM

Results for O=C(/C(=C/c1ccc(Cl)cc1)c1nc2ccccc2[nH]1)c1cccs1 ?
Luc counter: inactive; RORg inh: 3.2µM; Gal4-VP16 FLuc: inconclusive

How did COC(=O)C(NC(=O)c1ccco1)(Nc1cc(C)ccn1)C(F)(F)F (stereo not given) do in these assays?
Luc counter: inactive; RORg inh: inactive; Gal4-VP16 FLuc: inactive

Results for Cc1[nH]n(-c2ccccc2)c(=O)c1/C=N/N(c1ccccc1)c1ccccc1 ?
Luc counter: inactive; RORg inh: 5.62µM; Gal4-VP16 FLuc: inconclusive

What do the screens show for `Cc1ccc(OCc2ccc(C(=O)Nc3cc(C)on3)o2)c([N+](=O)[O-])c1`?
RORg inh: inactive; Gal4-VP16 FLuc: inactive

What do the screens show for `COc1ccc(/C=C(\NC(=O)c2ccccc2)C(=O)N/N=C/c2sccc2C)cc1`?
Luc counter: inactive; RORg inh: 11.2µM; Gal4-VP16 FLuc: 22.4µM

How did Cc1cc(C)cc(OCCCCn2cncn2)c1 do in these assays?
RORg inh: inactive; Gal4-VP16 FLuc: inactive

How did C/C(=C\C(=S)Nc1ccccc1)Nc1cccc2ccccc12 do in these assays?
Luc counter: inactive; RORg inh: 16µM; Gal4-VP16 FLuc: inconclusive

How did Cc1[nH]c2ccc3c(ncn3CCC#N)c2c1C do in these assays?
Luc counter: inactive; RORg inh: inactive; Gal4-VP16 FLuc: inactive

Results for COc1ccccc1-c1cc(Nc2ccc(F)cc2)ncn1 ?
RORg inh: inactive; Gal4-VP16 FLuc: inconclusive

Results for COc1cccc(-c2nn(-c3ccccc3)cc2CN(C)Cc2ccon2)c1 ?
Luc counter: inactive; RORg inh: inactive; Gal4-VP16 FLuc: inactive

What do the screens show for `NC(=O)c1c(/N=C/c2cccnc2)sc2c1CCCC2`?
RORg inh: inactive; Gal4-VP16 FLuc: inactive

What do the screens show for `O=C(NC(=S)Nc1ccccc1Br)c1cccnc1`?
RORg inh: 10µM; Gal4-VP16 FLuc: 18µM

What do the screens show for `C=CCNC(=O)COC(=O)c1ccc(C)c(NC(=O)c2ccco2)c1`?
Luc counter: inactive; RORg inh: inactive; Gal4-VP16 FLuc: inactive

Results for C/C(CCC(=O)OC[C@@H]1O[C@H](C#Cc2ccccc2)C=C[C@@H]1Oc1ccc(C)cc1)=N/O[C@@H](C)c1cn([C@H](CO)Cc2ccccc2)nn1 ?
RORg inh: inactive[10 µM]; Gal4-VP16 FLuc: inactive[10 µM]

Results for Cc1cccc(NC(=O)CSc2nnc(Cc3ccccc3)o2)c1 ?
Luc counter: inactive; RORg inh: inactive; Gal4-VP16 FLuc: inactive

What do the screens show for `C/C(CC(=O)NCc1ccco1)=N\NC(=O)Cc1ccc(-c2ccccc2)cc1`?
Luc counter: inactive; RORg inh: inactive; Gal4-VP16 FLuc: inactive

What do the screens show for `Oc1[nH]c2ccccc2c1N=Nc1c(F)c(F)c(C(F)(F)F)c(F)c1F`?
RORg inh: inactive; Gal4-VP16 FLuc: inactive

How did COc1cc2c(cc1OC)C1O[C@](c3ccsc3)(C2)OC2=C1C(=O)CC(C)(C)C2 do in these assays?
RORg inh: inactive[10 µM]; Gal4-VP16 FLuc: inactive[10 µM]

How did COc1ccc(C(=O)CC(=O)Nc2ccc([N+](=O)[O-])cc2)cc1 do in these assays?
RORg inh: inconclusive; Gal4-VP16 FLuc: inactive

How did C/C(N)=C(/C#N)C(=O)COC(=O)CCSc1ccccc1Cl do in these assays?
Luc counter: inactive; RORg inh: 11.2µM; Gal4-VP16 FLuc: inconclusive

What do the screens show for `CC1(CC(=O)N/N=C/c2cc3c(cc2Br)OCO3)OCCO1`?
Luc counter: inactive; RORg inh: inactive; Gal4-VP16 FLuc: inactive

What do the screens show for `COc1ccc(CC(=O)n2[nH]c(=O)cc(C)c2=O)cc1OC`?
RORg inh: 11µM; Gal4-VP16 FLuc: inconclusive

How did CCC(=O)NC(=S)Nc1cccc(Cl)c1N1CCCCC1 do in these assays?
Luc counter: inactive; RORg inh: 4.5µM; Gal4-VP16 FLuc: 5µM

Results for NNC(=O)c1cc(Cl)ccc1Cl ?
Luc counter: inactive; RORg inh: 11.2µM; Gal4-VP16 FLuc: inactive

How did Cc1cccc(NC(=S)NC2CC3CCCC(C2)N3Cc2ccco2)c1 (stereo not given) do in these assays?
Luc counter: inactive; RORg inh: 11.2µM; Gal4-VP16 FLuc: inconclusive

What do the screens show for `COc1ccc(CNC(=S)Nc2cccc(OC)c2)cc1`?
RORg inh: 17.8µM; Gal4-VP16 FLuc: 12.6µM

Results for CC[C@@H](C)[C@@H](O)[C@H](C)C(=O)[C@H](C)/C=C(\C)C[C@H](C)[C@@H]1OC(=O)[C@H]1CC ?
RORg inh: inactive; Gal4-VP16 FLuc: inactive

What do the screens show for `CC1=NNC(=O)/C1=C\c1cn(-c2ccccc2)nc1-c1ccc(Cl)cc1`?
Luc counter: inactive; RORg inh: 5.01µM; Gal4-VP16 FLuc: 3.16µM

What do the screens show for `CC(C)NC(=S)N=Nc1c(O)[nH]c2ccc([N+](=O)[O-])cc12`?
Luc counter: inactive; RORg inh: inactive; Gal4-VP16 FLuc: inactive

Results for CCOC(=O)c1c(NC(=O)C(C)N2CCN(C(=O)c3ccco3)CC2)sc2c1CCCC2 (stereo not given) ?
Luc counter: inactive; RORg inh: inactive; Gal4-VP16 FLuc: 11µM

Results for O=C(O)c1ccc(S(=O)(=O)N[C@H](Cc2ccc([N+](=O)[O-])cc2)C(=O)O)cc1 ?
RORg inh: inactive; Gal4-VP16 FLuc: inactive

Screening data: PubChem, National Center for Advancing Translational Sciences (NCATS)
